# Reference: ChEMBL document CHEMBL3988442, “University of Dundee, Small-Polar-MMV Screening Library” (2021)
# For some of these results: Results with a measured potency or affinity are listed apart.
# Assays:
# Parameters in all cases: scale not given: direction of the effect not stated beside the values
# [1] = target: Protein translocase subunit SecA (Escherichia coli (strain K12)) (UniProt P10408); test: Assay to Identify E. coli SecA ATPase Inhibitors; assay type: functional; conditions: 30 µM
# Chain of Protein translocase subunit SecA (Escherichia coli (strain K12)) (P10408 whole entry): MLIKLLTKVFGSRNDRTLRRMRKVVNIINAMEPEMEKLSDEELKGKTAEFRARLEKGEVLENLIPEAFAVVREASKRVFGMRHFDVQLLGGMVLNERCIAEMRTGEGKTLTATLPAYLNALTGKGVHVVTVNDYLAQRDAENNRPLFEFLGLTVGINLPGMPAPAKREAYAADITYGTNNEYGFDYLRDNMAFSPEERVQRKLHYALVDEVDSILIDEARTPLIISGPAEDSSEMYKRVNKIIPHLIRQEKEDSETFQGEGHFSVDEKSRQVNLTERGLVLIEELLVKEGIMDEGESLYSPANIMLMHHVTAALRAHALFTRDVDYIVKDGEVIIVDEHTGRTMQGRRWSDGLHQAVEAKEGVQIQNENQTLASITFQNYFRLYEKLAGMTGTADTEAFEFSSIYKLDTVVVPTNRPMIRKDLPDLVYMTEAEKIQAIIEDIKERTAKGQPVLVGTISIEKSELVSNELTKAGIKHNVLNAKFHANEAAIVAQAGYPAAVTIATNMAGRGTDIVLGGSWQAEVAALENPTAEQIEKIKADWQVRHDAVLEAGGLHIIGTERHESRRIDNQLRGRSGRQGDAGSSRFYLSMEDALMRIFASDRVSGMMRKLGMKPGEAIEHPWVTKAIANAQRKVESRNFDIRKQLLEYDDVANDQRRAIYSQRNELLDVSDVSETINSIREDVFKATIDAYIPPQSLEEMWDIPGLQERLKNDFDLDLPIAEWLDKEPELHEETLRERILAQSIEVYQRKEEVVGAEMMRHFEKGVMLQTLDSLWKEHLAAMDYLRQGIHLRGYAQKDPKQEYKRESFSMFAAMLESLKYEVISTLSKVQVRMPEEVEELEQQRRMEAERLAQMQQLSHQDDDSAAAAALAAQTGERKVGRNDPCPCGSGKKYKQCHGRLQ
# [2] = target: T1, Ubiquitin-activating enzyme e1, putative (Leishmania donovani (strain BPK282A1)) (UniProt E9BSI1); test: Leishmania donovani Ubiquitin Activating Enzyme (LdE1); assay type: functional; conditions: 30 µM
# T1 sequence (whole entry): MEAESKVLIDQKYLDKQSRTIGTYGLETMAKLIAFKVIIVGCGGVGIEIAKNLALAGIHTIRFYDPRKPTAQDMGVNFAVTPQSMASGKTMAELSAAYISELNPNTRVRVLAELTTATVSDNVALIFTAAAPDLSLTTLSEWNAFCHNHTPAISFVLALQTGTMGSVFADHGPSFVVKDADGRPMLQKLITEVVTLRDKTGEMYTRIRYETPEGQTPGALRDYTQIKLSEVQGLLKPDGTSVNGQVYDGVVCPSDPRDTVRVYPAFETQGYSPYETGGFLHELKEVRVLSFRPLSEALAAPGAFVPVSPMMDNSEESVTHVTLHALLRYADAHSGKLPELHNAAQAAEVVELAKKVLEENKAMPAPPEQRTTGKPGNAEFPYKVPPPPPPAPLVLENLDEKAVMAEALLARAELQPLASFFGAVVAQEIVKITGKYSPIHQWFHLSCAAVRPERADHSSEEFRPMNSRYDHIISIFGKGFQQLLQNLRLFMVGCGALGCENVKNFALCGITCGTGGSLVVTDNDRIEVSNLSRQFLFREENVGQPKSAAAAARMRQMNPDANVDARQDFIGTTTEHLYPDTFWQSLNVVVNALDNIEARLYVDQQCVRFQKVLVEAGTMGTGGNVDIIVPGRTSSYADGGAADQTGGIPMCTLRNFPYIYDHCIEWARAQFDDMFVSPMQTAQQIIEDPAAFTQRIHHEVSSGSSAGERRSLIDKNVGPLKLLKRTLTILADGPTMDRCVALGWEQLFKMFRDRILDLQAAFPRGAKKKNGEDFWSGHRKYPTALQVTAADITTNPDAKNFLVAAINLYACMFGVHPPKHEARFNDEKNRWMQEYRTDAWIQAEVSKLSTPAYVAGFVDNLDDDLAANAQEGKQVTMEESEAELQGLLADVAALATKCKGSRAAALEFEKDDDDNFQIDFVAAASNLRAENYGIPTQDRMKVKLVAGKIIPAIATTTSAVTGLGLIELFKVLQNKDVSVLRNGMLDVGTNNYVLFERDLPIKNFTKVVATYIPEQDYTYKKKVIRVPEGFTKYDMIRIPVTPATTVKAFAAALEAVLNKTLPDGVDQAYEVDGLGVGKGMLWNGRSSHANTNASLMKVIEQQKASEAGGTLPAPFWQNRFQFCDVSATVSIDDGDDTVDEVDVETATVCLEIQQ
# [3] = target: AMP-activated protein kinase, AMPK (Homo sapiens) (UniProt P54646+O43741+P54619+Q9UGJ0+Q9Y478+Q13131+Q9UGI9); test: AMP-dependent Kinase enzyme assay. An in vitro enzyme assay that detects ADP turnover that is directly proportional to AMPK activity. This uses naive AMPK that is activated during the assay with MK-8722; assay type: functional; conditions: 30 µM
# [4] = target: Sialic acid-binding Ig-like lectin 9 (Homo sapiens) (UniProt Q9Y336); test: Hs-Siglec9 ALPHAscreen SOP 20170721; conditions: 10 µM
# Chain of Sialic acid-binding Ig-like lectin 9 (Homo sapiens) (Q9Y336 whole entry): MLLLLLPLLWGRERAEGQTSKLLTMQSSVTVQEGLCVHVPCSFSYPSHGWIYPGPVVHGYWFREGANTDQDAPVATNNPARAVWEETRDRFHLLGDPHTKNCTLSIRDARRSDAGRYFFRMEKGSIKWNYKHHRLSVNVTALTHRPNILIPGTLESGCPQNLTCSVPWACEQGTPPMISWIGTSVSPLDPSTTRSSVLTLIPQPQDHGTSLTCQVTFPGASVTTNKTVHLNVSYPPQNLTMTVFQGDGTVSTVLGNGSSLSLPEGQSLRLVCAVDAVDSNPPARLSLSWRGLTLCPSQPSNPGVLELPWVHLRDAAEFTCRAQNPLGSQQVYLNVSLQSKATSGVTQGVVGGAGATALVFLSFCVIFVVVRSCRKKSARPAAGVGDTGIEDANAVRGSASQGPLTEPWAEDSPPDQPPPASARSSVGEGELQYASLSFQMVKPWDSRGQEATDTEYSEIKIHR
# [5] = tested on: Trypanosoma cruzi; test: Trypanosoma cruzi phosphomannomutase and mannose-1-phosphate guanylyltransferase assay; assay type: functional; conditions: 10 µM
# [6] = target: T2, Arginase-2, mitochondrial (Homo sapiens) (UniProt P78540); test: in vitro enzyme assay to detect the production of urea directly proportional to the activity of Arginase II; assay type: functional; conditions: 33.3 µM; further: in the data most compounds retested in dose-response had high values
# T2 sequence (whole entry): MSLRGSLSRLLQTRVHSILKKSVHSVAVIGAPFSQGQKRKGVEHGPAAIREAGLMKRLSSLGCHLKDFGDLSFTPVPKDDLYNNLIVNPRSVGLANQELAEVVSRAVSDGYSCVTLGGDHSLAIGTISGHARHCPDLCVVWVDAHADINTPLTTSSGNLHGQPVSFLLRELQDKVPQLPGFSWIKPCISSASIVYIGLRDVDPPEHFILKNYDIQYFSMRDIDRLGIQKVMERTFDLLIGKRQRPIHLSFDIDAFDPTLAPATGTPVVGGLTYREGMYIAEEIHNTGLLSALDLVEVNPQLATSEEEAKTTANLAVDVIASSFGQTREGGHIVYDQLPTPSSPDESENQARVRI
# [7] = target: T3, Proteasome subunit beta (Trypanosoma cruzi) (UniProt O96673); test: Trypanosoma cruzi proteasome chymotrypsin-like activity (TcProtChymo) assay.; further: in the data most compounds retested in dose-response had high values; assay type: functional; conditions: 9.37 µM
# T3 sequence (whole entry): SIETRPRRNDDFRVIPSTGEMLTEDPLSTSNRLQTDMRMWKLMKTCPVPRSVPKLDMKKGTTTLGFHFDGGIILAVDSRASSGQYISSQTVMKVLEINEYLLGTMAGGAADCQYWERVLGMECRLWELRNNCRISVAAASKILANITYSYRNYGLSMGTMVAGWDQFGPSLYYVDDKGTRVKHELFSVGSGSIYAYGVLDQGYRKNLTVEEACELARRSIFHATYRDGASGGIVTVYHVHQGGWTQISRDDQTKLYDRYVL
# [8] = organism: Homo sapiens; test: To identify inhibition of the IFN signalling (Jak-Stat) pathway via expression of an eGFP reporter gene under the control of an IFN-stimulated response element (ISRE) containing MxA promoter.; assay type: functional; conditions: 30 µM
# [9] = target: T4, Tyrosyl-tRNA synthetase, putative (Trypanosoma cruzi (strain CL Brener)) (UniProt Q4DSP6); test: Trypanosoma cruzi tyrosyl tRNA synthetase (TcYRS) _High Tyrosine SOP; assay type: functional; conditions: 30 µM; further: in the data most compounds retested in dose-response had high values
# T4 sequence (whole entry): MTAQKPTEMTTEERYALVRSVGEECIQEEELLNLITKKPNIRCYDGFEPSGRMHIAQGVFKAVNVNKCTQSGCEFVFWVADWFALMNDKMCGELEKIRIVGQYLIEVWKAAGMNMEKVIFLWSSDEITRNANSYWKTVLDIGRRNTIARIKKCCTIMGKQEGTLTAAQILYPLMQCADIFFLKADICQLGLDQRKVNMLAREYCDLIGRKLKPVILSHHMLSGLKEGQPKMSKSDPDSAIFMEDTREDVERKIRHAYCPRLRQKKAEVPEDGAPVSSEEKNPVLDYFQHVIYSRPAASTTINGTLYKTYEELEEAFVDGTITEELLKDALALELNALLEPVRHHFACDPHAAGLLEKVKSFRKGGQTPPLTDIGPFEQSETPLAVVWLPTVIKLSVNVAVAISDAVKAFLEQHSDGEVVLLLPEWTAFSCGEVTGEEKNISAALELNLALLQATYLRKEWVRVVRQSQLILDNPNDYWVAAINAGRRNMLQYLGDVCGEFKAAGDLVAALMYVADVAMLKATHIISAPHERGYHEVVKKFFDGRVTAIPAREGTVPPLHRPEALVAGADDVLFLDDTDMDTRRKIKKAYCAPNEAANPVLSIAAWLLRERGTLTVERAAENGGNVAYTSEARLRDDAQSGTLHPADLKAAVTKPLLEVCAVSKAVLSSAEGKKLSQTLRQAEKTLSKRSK
# [10] = target: T4, Tyrosyl-tRNA synthetase, putative (Trypanosoma cruzi (strain CL Brener)); test: Trypanosoma cruzi tyrosyl tRNA synthetase (TcYRS) SOP; assay type: functional; conditions: 30 µM
# [11] = target: Chromo domain-containing protein 1 (Saccharomyces cerevisiae (strain ATCC 204508 / S288c) (Baker's yeast)) (UniProt P32657); test: ScCHD-1 Enzyme Inhibition Assay; assay type: functional; conditions: 30 µM; further: in the data most compounds retested in dose-response had high values
# Chain of Chromo domain-containing protein 1 (Saccharomyces cerevisiae (strain ATCC 204508 / S288c) (Baker's yeast)) (P32657 whole entry, the tested form may be a part): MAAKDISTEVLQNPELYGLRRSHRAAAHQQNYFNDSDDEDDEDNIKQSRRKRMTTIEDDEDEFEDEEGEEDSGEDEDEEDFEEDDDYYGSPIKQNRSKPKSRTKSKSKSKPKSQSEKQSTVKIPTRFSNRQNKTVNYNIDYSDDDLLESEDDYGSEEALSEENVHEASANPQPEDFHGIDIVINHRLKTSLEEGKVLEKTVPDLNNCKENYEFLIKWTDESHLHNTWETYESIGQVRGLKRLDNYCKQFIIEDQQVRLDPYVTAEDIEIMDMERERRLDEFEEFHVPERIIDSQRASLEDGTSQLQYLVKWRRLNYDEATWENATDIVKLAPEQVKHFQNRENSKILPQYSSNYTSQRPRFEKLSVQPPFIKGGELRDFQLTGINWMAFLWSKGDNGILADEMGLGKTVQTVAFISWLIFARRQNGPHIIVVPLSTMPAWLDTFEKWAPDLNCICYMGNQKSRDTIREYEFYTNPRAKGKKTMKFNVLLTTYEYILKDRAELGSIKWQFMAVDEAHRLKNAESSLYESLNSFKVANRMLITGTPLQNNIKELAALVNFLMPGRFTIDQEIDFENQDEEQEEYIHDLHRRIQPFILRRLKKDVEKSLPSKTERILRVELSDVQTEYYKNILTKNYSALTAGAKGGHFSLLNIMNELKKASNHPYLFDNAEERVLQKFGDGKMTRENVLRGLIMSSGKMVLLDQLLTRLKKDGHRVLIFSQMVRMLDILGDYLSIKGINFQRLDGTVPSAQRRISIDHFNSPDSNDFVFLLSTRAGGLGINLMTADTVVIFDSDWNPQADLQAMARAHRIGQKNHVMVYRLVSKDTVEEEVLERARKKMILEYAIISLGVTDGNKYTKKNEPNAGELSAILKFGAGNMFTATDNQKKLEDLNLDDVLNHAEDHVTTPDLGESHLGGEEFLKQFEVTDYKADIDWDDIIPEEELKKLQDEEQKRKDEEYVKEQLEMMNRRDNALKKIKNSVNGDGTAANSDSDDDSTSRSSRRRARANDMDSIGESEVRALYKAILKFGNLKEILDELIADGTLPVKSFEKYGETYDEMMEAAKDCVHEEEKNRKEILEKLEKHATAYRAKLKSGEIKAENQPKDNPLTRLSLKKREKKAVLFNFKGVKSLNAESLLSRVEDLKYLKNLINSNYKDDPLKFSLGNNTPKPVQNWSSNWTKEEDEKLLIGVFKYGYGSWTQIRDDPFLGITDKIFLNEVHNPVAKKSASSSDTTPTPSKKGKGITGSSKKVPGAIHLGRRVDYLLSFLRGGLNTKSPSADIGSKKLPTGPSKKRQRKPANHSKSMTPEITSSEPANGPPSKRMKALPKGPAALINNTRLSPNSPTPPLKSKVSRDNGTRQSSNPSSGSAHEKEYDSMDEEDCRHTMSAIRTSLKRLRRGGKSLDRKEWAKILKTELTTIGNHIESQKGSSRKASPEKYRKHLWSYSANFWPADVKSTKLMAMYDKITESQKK
SMILES,Percent Effect [1],Percent Effect [2],Percent Effect [3],Percent Effect [4],Percent Effect [5],Percent Effect [6],Percent Effect [7],Percent Effect [8],Percent Effect [9],Percent Effect [10],Percent Effect [11]
CC(Cn1ccnc1)NC(=O)C1(c2ccc3c(c2)OCCO3)CCCC1 (stereo unspecified),-1.6%,20.2%,-9.88%,-5.21%,1.79%,-2.66%,15.2%,10.3%,6.4%,24.1%,-7.42%
CC(C)Nc1ncnc2c1CCN(C(=O)c1ccncc1F)CC2,-4.14%,8.11%,0.552%,-7.16%,-6.35%,-2.87%,17.2%,4.19%,3.24%,10.3%,-3.13%
CCN(CC)C(=O)CCNc1cncc(-n2nc(C)cc2C)n1,-5.54%,5.41%,3.1%,-3.77%,-7.92%,4.71%,13.1%,6.24%,2.15%,3.7%,-6.4%
CN1CCCCC1c1ncc2c(n1)CCN(Cc1ccccc1Cl)C2 (stereo unspecified),1.96%,-13.3%,4.6%,2.83%,3.74%,2.56%,18.9%,-3.83%,19.1%,14.1%,1.52%
O=C(CCc1cccs1)N1CCC(N2CCNC2=O)CC1,-2.57%,23.4%,-4.07%,-12.7%,3.23%,-1.05%,18.5%,-5.88%,7.62%,25.9%,-19.5%
Cc1noc([C@@H]2C[C@H]3OCC[C@H]3N(S(=O)(=O)c3cccnc3)C2)n1,-2.85%,11%,-6.86%,6.79%,5.75%,-5.19%,4.02%,-3.51%,3.12%,11.1%,-6.9%
CC(C)(C)c1cnc(CN2CCC[C@H]2CO)o1,-1.75%,-5.2%,4.08%,12.3%,5.62%,-0.712%,-1.01%,-3.74%,7.77%,9.76%,-5.64%
COC(=O)CNC(=O)CSCc1nc(O)c2c(C)c(C)sc2n1,-1.31%,-6.67%,14.7%,4.89%,-3.93%,3.7%,9.8%,-3.69%,3.17%,0%,-4.91%
CC(Cn1cccn1)NC(=O)Nc1nnc(C2CC2)s1 (stereo unspecified),-8.16%,13%,2.37%,7.36%,1.12%,-0.356%,-0.845%,10.7%,7.77%,12.2%,-5.78%
CC(=O)Nc1nc(C(=O)N2CCCC(n3nc(C)cc3C)C2)cs1 (stereo unspecified),-5.42%,0%,5.38%,-3.57%,-5.13%,-1.8%,-7.02%,-2.38%,-2.46%,-11.1%,5.41%
CCc1nnc2n1CCN(CC(=O)Nc1sccc1C#N)C2,-4.04%,10.5%,-7.74%,-3.22%,-8.68%,5.4%,12.6%,-5.63%,5.42%,6.17%,-3.17%
